The nature of assay [1]: Cell Viability - HepG2 (AID 433; calls by dose curve;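 also: potency is read from the fitted curve at half-maximal effect; cells exposed to compound for 40 hours; potency for ATP loss meaning cytotoxicity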). As to conditions: qHTS. The essentials: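 ATP luminescence (CellTiter-Glo) after 40 h compound exposure, 37 °C, HepG2, 1500 cells/well, complete medium. Normalized: DMSO = basal, 100 uM tamoxifen = 100% inhibition. AC50 via standard Hill equation.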
Assay [2] can be described thus: Cell Viability - Mesenchymal (AID 546).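 Also: cells exposed to compound for 40 hours before reading.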 Also: potency is read from the fitted curve at half-maximal effect. The note with it: mesenchymal cells viability, qHTS; activity change, negative = cytotoxicity: at 91.7 µM (top of the series). The essentials:
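Human kidney mesenchymal cells from normal renal glomeruli, 1000 cells/well, rested 5 hr at 37 °C, then treated 40 hr at 37 °C in complete medium. Cellular ATP read by CellTiter-Glo luminescence; AC50 from Hill-equation fits.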

A short description of assay [3]: Cellular Toxicity (caspase-3) Jurkat (AID 655).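 Also: cells exposed to compound for 16 h at 37 °C before reading.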 Also: potency is read from the fitted curve at half-maximal effect. As to conditions: Jurkat caspase-3 activation, luminescence; caspase-3 activation: at 92.2 µM (top of the series), DMSO = 0%, tamoxifen = 100%. The essentials: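 Luminescent caspase-3/7 readout (aminoluciferin substrate cleavage) in human T-cell leukemia Jurkat cells after 16 hr compound exposure. Concentration-response normalized to DMSO and 100 uM tamoxifen; AC50 by standard Hill equation.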

Assay [4] in a line: Cellular Toxicity (caspase-3) Mesangial (AID 660).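 Also: combined caspase 3 and 7 activity read by Caspase-Glo luminescence; cells exposed to compound for 16 h before the caspase read.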 The note with it: mesangial cells, normalized: DMSO 0%, 100 µM tamoxifen 100%; at 91.7 µM (top of the series). The essentials: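 Human renal glomerular mesangial cells, 1000/well, 5 h at 37 C before 16 h compound treatment. Caspase-Glo 3/7 luminescence after 20 min; normalized to DMSO and 100 uM tamoxifen, AC50 from Hill fit.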

Assay [5] can be described thus: qHTS assay for small molecule disruptors of the mitochondrial membrane potential - 5 hr assay (AID 651755; calls by dose curve; also: nearly all actives have a fitted effect of over 40% in size; also: potency is read from the fitted curve at half-maximal effect). The note with it: JC-1-type ratio dye; series mostly up to 92.2 µM. The essentials:
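HepG2 cells (2,000/well), attached overnight, exposed to compound 5 hr at 37C, then Mito-MPS dye 30 min. Fluorescence read for monomers (490/535 nm) and aggregates (540/590 nm).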

Assay [6] can be described thus: Cell Viability - Hek293 (AID 427;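 active = compounds whose dose-response curve shows a full or clear partial loss of cell viability, called from curve shape rather than a numeric limit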;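 also: potency is read from the fitted curve at half-maximal effect; cells exposed to compound for 40 hours at 37 °C before reading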). The note with it: qHTS. The essentials:
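qHTS, human embryonic kidney (adenovirus-transformed) cells; 40 hr cpd, 37 °C; CellTiter-Glo ATP luminescence. Norm: DMSO = 0, 100 uM tamoxifen = 100% inhibition. Hill-fit AC50.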

Assay [7] is described as follows: Cellular Toxicity (caspase-3) HUV-EC-C (AID 656). The note with it: HUV-EC-C cells, caspase-3 activation (apoptosis); series mostly up to 92.2 µM. The essentials:
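Luminescent caspase-3/7 activation (aminoluciferin substrate cleavage) in HUV-EC-C cells after 16 hr compound exposure, 37°C. Signal normalized to DMSO basal and 100 uM tamoxifen as 100%; AC50 from concentration-response fitted with the Hill equation.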

Assay [8] can be described thus: Cellular Toxicity (caspase-3) BJ (AID 658). Also: potency is read from the fitted curve at half-maximal effect.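 As to caspase-3 activation: 0% = DMSO basal and 100% = 10 µM staurosporine.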 As to conditions: BJ fibroblasts, luminescence; Potency: caspase-3 activation; series mostly up to 91.7 µM. The essentials: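 BJ human foreskin fibroblasts, 1000 cells/well, treated 16 hours at 37 °C in complete medium; caspase 3/7 activity by Caspase-Glo luminescence after 1 hr at room temperature. Normalized to DMSO and 10 uM staurosporine; AC50 from Hill fits.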

A short description of assay [9]: Cellular Toxicity (caspase-3) SK-N-SH (AID 661).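 Also: 0% = DMSO basal and 100% = 10 µM staurosporine.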 The note with it: SK-N-SH caspase-3 activation, qHTS; caspase-3 activation: at 91.7 µM (top of the series), DMSO as zero, staurosporine as full. The essentials: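 Human SK-N-SH neuroblastoma cells, 1500/well, were exposed to compounds for 16 hours at 37 °C. Caspase-Glo 3/7 luminescence was normalized to DMSO (basal) and 10 uM staurosporine (100%), and AC50 came from a Hill fit.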

Assay [10] is described as follows: Cellular Toxicity (caspase-3) Hek293 (AID 664).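 Also: cells exposed to compound for 16 h at 37 °C before readout.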 As to conditions: HEK293 caspase-3 activation, DMSO = 0%, 100 µM tamoxifen = 100%; at 92.2 µM (top of the series). The essentials:
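HEK293 cells in complete medium treated 16 h at 37 °C, then Caspase-Glo 3/7 luminescence read after 20 min at room temperature. Normalized to DMSO and 100 uM tamoxifen; AC50 from Hill fit of concentration-response.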

Assay [11] is described as follows: MultiTox-Fluor Cytotoxicity Assay - LYMP1-001 - Dead Cells (AID 946). Also: potency is read from the fitted curve at half-maximal effect. As to conditions: LYMP1-001 lymphoblastoid cells, dead-cell protease fluorescence; series mostly up to 92.2 µM. The essentials: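 Seed 2500 LYMP1-001 cells/well, incubate 5 hr at 37 C; add compound, 16 hr at 37 C; add MultiTox-Fluor reagent, 60 min RT; read dead-cell fluorescence Ex/Em=485/520. Normalize to DMSO and 15 uM tetraoctylammonium bromide.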

Assay [12] is described as follows: Cell Viability - LYMP1-003 - Assay at 24 hr (AID 963). Also: potency is read from the fitted curve at half-maximal effect. As to conditions: LYMP1-003 lymphoblastoid cell viability; series mostly up to 92.2 µM. The essentials: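 Human lymphoblastoid LYMP1-003 cells, 2500/well, treated 24 h at 37 C in complete medium. Viability read as intracellular ATP by CellTiter-Glo luminescence after 30 min at room temperature; AC50 from Hill-equation fits of qHTS concentration-response.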

The nature of assay [13]: Cell Viability - LYMP1-003 - Assay at 40 hr (AID 964). Also: nearly all actives have a fitted effect of over 60% in size. Also: potency is read from the fitted curve at half-maximal effect. The note with it: LYMP1-003 lymphoblastoid viability; series mostly up to 92.2 µM. The essentials: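 LYMP1-003 human lymphoblastoid cells, 2500/well, preincubated 5 h at 37 C, then treated with compound for 40 h at 37 C. Intracellular ATP read by CellTiter-Glo luminescence after 30 min at room temperature; AC50 from Hill-equation fits.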

The nature of assay [14]: Cell Viability - LYMP2-003 (AID 965).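 Also: cells exposed to compounds for 24 h before reading; nearly all actives have a fitted effect of over 50% in size.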 Also: potency is read from the fitted curve at half-maximal effect.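 As to activity change, negative = cytotoxicity: 0% = DMSO only and full effect = 92 µM tetraoctylammonium bromide.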 As to conditions: LYMP2-003 lymphoblastoid cell viability; series mostly up to 92.2 µM. The essentials: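 CellTiter-Glo luminescence (cellular ATP) after 24 h compound exposure at 37 C in complete medium; 2500 cells/well, 5 h settling beforehand. Concentration-response fitted to standard Hill equation for AC50. Tetraoctylammonium bromide served as positive control.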

Assay [15] in a line: Cell Viability - LYMP2-009 (AID 968). Also: nearly all actives have a fitted effect of over 55% in size. Also: potency is read from the fitted curve at half-maximal effect. As to conditions: LYMP2-009 lymphoblastoid cell viability; series mostly up to 92.2 µM.
Assay [16] is described as follows: Cell Viability - LYMP2-017 (AID 972). Also: nearly all actives have a fitted effect of over 55% in size. Also: potency is read from the fitted curve at half-maximal effect. As to activity change, negative = cytotoxicity: % is scaled to controls: 0 for no effect and ±100 for the full control effect. As to conditions: LYMP2-017 lymphoblastoid cell viability; series mostly up to 92.2 µM. The essentials: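 LYMP2-017 human lymphoblastoid cells (2500/well) settled 5 hr at 37 C, then exposed to compound 24 hr at 37 C in complete medium. Viability taken as intracellular ATP by CellTiter-Glo luminescence after 30 min at RT; AC50 from Hill fits.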

Assay [17] can be described thus: Cell Viability - LYMP2-021 (AID 974).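 Also: compound exposure lasts 24 hours at 37 °C; nearly all actives have a fitted effect of over 55% in size.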 Also: potency is read from the fitted curve at half-maximal effect. As to activity change, negative = cytotoxicity: % is scaled to controls: 0 for no effect and ±100 for the full control effect. As to conditions: LYMP2-021 lymphoblastoid cells viability; series mostly up to 92.2 µM. The essentials:
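Human lymphoblastoid LYMP2-021 cells, 2500/well in complete medium, treated 24 hours at 37 C. Intracellular ATP by CellTiter-Glo luminescence (30 min, RT); AC50 from Hill fits of concentration-response.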

Assay [18] in a line: Cell Viability - LYMP2-007 (AID 979).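 Also: cells exposed to compound for 24 h before reading; nearly all actives have a fitted effect of over 60% in size.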 Also: potency is read from the fitted curve at half-maximal effect.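 As to activity change, negative = cytotoxicity: 0% = DMSO only and the negative end = 92 µM tetraoctylammonium bromide.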 The note with it: LYMP2-007 lymphoblastoid cell viability; series mostly up to 92.2 µM. The essentials:
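Human lymphoblastoid LYMP2-007 cells (2500/well) preincubated 5 h at 37 C, then treated 24 h at 37 C in complete medium. Viability by CellTiter-Glo ATP luminescence after 30 min at room temperature; AC50 from Hill fits.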

The target in assay [19] is Voltage-gated inwardly rectifying potassium channel KCNH2 (Homo sapiens) (UniProt Q12809). Nature of the assay: qHTS Assay for Small Molecule Inhibitors of the Human hERG Channel Activity (AID 588834).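 Also: lower thallium flux fluorescence means stronger hERG block; nearly all actives have a fitted effect of over 50% in size.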 Also: potency is read from the fitted curve at half-maximal effect. The note with it: U2OS BacMam hERG, FluxOR thallium flux fluorescence; series mostly up to 92.2 µM. The essentials: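 Concentration-response qHTS measuring drop in thallium-sensitive dye signal. U2OS cells carrying BacMam hERG; compound exposure ~10 min, then stimulation buffer and 2 min read at 1 sec intervals.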
Chain of Voltage-gated inwardly rectifying potassium channel KCNH2 (Homo sapiens) (Q12809 whole entry, looked up): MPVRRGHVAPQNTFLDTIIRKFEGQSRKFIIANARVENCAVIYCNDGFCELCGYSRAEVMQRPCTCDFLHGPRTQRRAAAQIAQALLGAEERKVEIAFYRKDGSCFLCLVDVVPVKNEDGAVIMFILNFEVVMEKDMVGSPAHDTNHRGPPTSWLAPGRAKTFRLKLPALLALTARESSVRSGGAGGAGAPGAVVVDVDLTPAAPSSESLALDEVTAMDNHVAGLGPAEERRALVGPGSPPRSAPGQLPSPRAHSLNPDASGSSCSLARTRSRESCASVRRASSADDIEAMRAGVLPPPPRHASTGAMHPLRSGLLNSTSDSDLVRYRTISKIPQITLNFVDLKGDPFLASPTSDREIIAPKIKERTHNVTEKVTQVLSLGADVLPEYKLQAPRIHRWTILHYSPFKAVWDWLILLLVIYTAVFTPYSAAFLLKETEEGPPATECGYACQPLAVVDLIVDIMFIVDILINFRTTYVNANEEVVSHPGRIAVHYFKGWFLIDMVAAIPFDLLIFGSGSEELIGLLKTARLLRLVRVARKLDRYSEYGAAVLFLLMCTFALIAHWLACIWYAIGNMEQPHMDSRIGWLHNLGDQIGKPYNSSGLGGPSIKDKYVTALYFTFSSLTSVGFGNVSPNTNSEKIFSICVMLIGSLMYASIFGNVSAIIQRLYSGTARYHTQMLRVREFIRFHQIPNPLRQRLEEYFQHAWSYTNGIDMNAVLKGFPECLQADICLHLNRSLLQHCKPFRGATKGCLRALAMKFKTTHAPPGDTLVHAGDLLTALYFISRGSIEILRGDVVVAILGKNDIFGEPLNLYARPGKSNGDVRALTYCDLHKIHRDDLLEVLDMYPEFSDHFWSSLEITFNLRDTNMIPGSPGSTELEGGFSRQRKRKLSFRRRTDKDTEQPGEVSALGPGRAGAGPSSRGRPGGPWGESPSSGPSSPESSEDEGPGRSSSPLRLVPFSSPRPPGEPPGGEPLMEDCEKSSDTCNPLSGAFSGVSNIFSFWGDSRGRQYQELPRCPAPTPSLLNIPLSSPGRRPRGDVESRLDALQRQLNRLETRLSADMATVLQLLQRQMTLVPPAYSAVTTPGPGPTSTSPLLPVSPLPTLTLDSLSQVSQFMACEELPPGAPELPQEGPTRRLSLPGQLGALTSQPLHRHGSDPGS

A short description of assay [20]: qHTS assay for cell viability of HEK293 cells (AID 743288). Also: nearly all actives have a fitted effect of over 50% in size. Also: potency is read from the fitted curve at half-maximal effect. As to max response: % is scaled to controls: 0 for no effect and ±100 for the full control effect. As to conditions: ATP luminescence (CellTiter-Glo), 18 h; max response: hits give low values. The essentials: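 Environmental chemicals tested in qHTS format against parental HEK293 cells; 18 h treatment, 37 C; read-out ATP luminescence (CellTiter-Glo), 30 min RT development.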

“And” between values parts separate entries of the source, which are not always exact repeats. Equal entries are not always repeated. Unmarked numbers belong to inactive results. Results filed as inconclusive are left out. The source made the active and inactive calls. Unless noted, calls follow the shape of the dose curve; as a rule, active = well fitted curve in the direction sought with a large enough effect; inconclusive = small, poorly fitted or top-dose-only effect, or another doubt; inactive = no such curve, though single readings can be large; an effect the other way counts as inactive or inconclusive.

As to `CC/C(=C(\c1ccccc1)c1ccc(OCCN(C)C)cc1)c1ccc(O)cc1`, the figures for the Potency in assay [1], in assay [2] and in assay [3] were 29.4 µM (active), 31.6 µM (active) and 31.6 µM (active), respectively. Further, the caspase-3 activation in assay [4] was -2.42%. In addition, the Potency entry in assay [5] is “inactive”.

Turning to `Nc1ccc2cc3ccccc3cc2c1`, the Potency in assay [6] is more than 92 µM; in [1], more than 92 µM; in assay [19] it was 5.01 µM (active); in assay [5], 3.76 µM (active). Also, the Potency entry in assay [2], in assay [3], in assay [7], in assay [8], in assay [11] and in assay [12] was “inactive” in each case. Moreover, the Potency result in [13], in [14], in assay [15], in [16], in assay [17] and in assay [18] was “inactive” each time. Moreover, the values for the caspase-3 activation in assay [4], in assay [9] and in assay [10] were -0.235%, -1.26% and -0.457%, respectively. Besides, the max response in assay [20] is -16.2%.

For the molecule `c1ccc2c(c1)ccc1cc3c(ccc4ccccc43)cc12`, the Potency in assay [6] and in assay [1] was more than 92 µM each time. For the same molecule, the Potency result in assay [2], in assay [3], in assay [7], in [8], in assay [11] and in assay [12] was “inactive” throughout. The Potency result in [13], in assay [14], in [15], in assay [16], in assay [17] and in assay [18] was “inactive” in each case. Besides, in assay [19], the Potency result is “inactive”. Further, the figures for the caspase-3 activation in [4], in assay [9] and in assay [10] were 0.415%, -0.556% and -3.42%, respectively. Besides, the max response in assay [20] is -4.73%.

Take `C=CC(=O)OCC(CO)(COC(=O)C=C)COC(=O)C=C`: the Potency was 8.68 µM (active) in assay [6]; more than 92 µM in [1]; 5.01 µM (active) and 22.4 µM (active) in assay [20]. For the same molecule, the activity change, negative = cytotoxicity in assay [2] was -91.9% (active). Moreover, the caspase-3 activation in assay [3] was -6.15% (active); in assay [9] it was -3.53% (active); in assay [10] it was -6.03%. Besides, the Potency result in [7] and in assay [19] was “inactive” throughout.

With `CCCCCCCC[N+](CCCCCCCC)(CCCCCCCC)CCCCCCCC`, the Potency is 7.17 µM (active) in assay [6]; 4.92 µM (active) in assay [1]; 10 µM (active) in [2]; 12.6 µM (active) in [3]; 12.6 µM (active) in assay [8]; 6.31 µM (active) in [11]. Further, the Potency in assay [12] was 7.94 µM (active); in assay [13] it was 3.16 µM (active); in assay [14] it was 10 µM (active); in assay [15] it was 3.98 µM (active); in assay [16], 7.94 µM (active); in assay [17], 7.94 µM (active). The Potency is 2.51 µM (active) in assay [18], 0.355 µM (active) in [19], 2.66 µM (active) in assay [5] and 28.2 µM (active) in assay [20].

Consider `O=C(/C=C/c1ccc(O)c(O)c1)OC1C[C@](O)(C(=O)O)C[C@@H](O)[C@H]1O` (stereo not given in full), for which the Potency in assay [6] and in assay [1] was more than 92 µM each time. Further, the Potency entry in assay [2], in assay [3], in assay [7], in [8], in assay [11] and in assay [12] was “inactive” in each case. Further, the Potency entry in assay [13], in [14], in [15], in [16], in assay [17] and in assay [18] was “inactive” each time. Moreover, the Potency entry in assay [19] and in assay [5] was “inactive” in each case. Further, the caspase-3 activation in assay [4] is -0.588% and 1.58%; in assay [9], 0.0888% and -0.0196%; in assay [10], 0.862% and -1.58%. Moreover, the max response in [20] was 5.94% and -3.39%.

Turning to `O=C1OC2(c3cc(Br)c(O)c(Br)c3Oc3c2cc(Br)c(O)c3Br)c2c(Cl)c(Cl)c(Cl)c(Cl)c21`, the values for the Potency in assay [6] and in assay [19] were more than 92 µM and 3.98 µM (active), respectively. The Potency entry in assay [3], in assay [7], in [8], in assay [11], in assay [12] and in assay [13] was “inactive” throughout. Also, the Potency entry in assay [14], in assay [16], in assay [17] and in assay [18] was “inactive” each time. In addition, the results for the caspase-3 activation in assay [4], in [9] and in assay [10] were -1.97%, 0.172% and -0.811%, respectively. For the same molecule, the max response in assay [20] was -29.6%.

For the origin of these results see PubChem BioAssay (NCATS).
